# Assay outcomes deposited in PubChem BioAssay by Pan Lab, Icahn School of Medicine at Mount Sinai.
# Many of the other results were omitted from the sample, so hits are more common in it than they were.
# RBX1-CUL1 inh – inhibitors of human ROC1-CUL1 ubiquitin ligase activity. P62877+Q13616. in vitro K48 di-Ub FRET, acceptor:donor ratio, 45 min. inhibition, % at 10 µM. 140,000 tested, 0.6% active; in the data active = inhibition above about 25%
# Target sequence (P62877 whole entry, looked up): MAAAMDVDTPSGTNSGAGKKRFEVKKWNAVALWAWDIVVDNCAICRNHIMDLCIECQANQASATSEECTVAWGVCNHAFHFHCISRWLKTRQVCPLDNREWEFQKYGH
# Target sequence (Q13616 whole entry, looked up): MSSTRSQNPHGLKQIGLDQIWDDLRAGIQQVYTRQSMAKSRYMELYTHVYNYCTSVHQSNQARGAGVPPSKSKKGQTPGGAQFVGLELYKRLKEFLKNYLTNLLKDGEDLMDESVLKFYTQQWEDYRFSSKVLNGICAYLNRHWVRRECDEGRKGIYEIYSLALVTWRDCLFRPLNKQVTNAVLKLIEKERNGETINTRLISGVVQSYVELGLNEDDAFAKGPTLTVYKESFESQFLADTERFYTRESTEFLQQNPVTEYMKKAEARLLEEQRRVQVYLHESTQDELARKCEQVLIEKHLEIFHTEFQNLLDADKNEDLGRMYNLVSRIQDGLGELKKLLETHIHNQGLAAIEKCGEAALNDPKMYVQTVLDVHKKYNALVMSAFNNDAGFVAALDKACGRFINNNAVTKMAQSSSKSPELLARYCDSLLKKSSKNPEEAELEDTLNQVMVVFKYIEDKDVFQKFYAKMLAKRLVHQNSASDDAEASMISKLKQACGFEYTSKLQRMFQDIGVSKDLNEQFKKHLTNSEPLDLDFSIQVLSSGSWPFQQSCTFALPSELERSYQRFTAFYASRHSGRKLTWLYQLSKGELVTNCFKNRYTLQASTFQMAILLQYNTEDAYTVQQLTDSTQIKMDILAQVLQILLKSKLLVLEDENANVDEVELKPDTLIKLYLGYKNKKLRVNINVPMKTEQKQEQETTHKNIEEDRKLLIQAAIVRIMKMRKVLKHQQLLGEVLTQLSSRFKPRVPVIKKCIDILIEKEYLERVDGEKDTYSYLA
# * marks the source's active call; other numbers are inactive results.
SMILES,RBX1-CUL1 inh
CC(C)N(C)Cc1nnnn1CC(=O)N1CCOc2ccc(Cl)cc2C1,0.9
Cc1cc(C)c(C(C(=O)Nc2ccc(Cl)cc2)C(=O)Nc2ccc(Cl)cc2)c(C)c1,-1.5
CCOc1cc(NC(=O)C(C(F)(F)F)C(F)(F)F)c(OCC)cc1NC(=O)c1ccccc1,66.6*
Cc1cc(C)n2nc(C(=O)N3CCC4(CCCN(CC(C)(C)C)C4)C3)cc2n1 (stereo not drawn),29.1*
CN(Cc1ccccc1)C(=S)NC(=O)C1CC1,-3.2
Cc1n[nH]c(C)c1CCCN(C)[C@@H]1c2ccccc2C2(CCNCC2)[C@H]1O,1.9
CCN1CCC(NC(=O)C(C)Oc2ccc(F)cc2F)CC1 (stereo not drawn),1.6
COc1cccc(/C=C2\C(=O)N(c3ccc(S(N)(=O)=O)cc3)N=C2C)c1,96.6*
NC(CCc1c(Cl)cccc1Cl)c1ccc(Cl)cc1Cl (stereo not drawn),6.6
O=C1C(Br)=CC2=C(c3ccccc3C(=O)O)C3C=C(Br)C(=O)C(Br)C3OC2=C1Br (stereo not drawn),116.6*
CCN1CCN(C(=O)CCC2CCN(C(=O)CC3=CCCCC3)CC2)CC1,-0.2
NC1=NN(c2ccccc2)C(=O)C1N=Nc1ccccc1 (stereo not drawn),-4.9
COc1cc(CC2=NC(=O)N(CC(=O)Nc3ccc(C)cc3)C2=O)cc(Cl)c1OCc1cccc(C(=O)O)c1,45.3*
COc1cc(/C=C2\C(=O)N(c3ccc(C)cc3)N=C2C)ccc1OCC(=O)Nc1ccc(C(=O)O)cc1,-2.1
O=C(Cc1ccccc1)NC(NCCOC12CC3CC(CC(C3)C1)C2)(C(F)(F)F)C(F)(F)F,-10.2
COC(=O)CNC(=O)c1cc2c(=O)n3cc(C)ccc3nc2n1C,3.9
C=CCCOC(=O)n1c(=S)oc2ccccc21,-4.7
Oc1ccc(NCc2ccc(Cl)cc2)cc1,93.6*
CCCCCNC(=O)c1cc(-c2cccc(C)c2)nc2ccccc12,1.3
Cc1ccc(CC2(CCC(=O)NCC(c3ccccc3)c3ccccc3)CCC(=O)N2)cc1 (stereo not drawn),8.1
Clc1ccccc1-c1nn2c(-c3ccco3)nnc2s1,4.6
CC(=O)c1c(C)nc2nc(SCc3ccc(C)cc3)nn2c1C,6.2
C#CCOc1ccc(/C=C2\C(=O)N(c3ccc(S(N)(=O)=O)cc3)N=C2C(F)(F)F)cc1OCC,-0.8
CCOC(=O)c1c(C)oc2ccc(N(C(=O)c3ccncc3)S(=O)(=O)c3ccc(OC)cc3)cc12,3.8
CCOc1ccccc1N1CCN(C(=O)/C=C/c2ccc(Br)cc2)CC1,-7.9
SMILES,RBX1-CUL1 inh
Cc1sc2nc(-c3ccc(-c4ccc(Cl)c(C(=O)O)c4)o3)[nH]c(=O)c2c1C,47.2*
CCCCn1c(=N)c(C(=O)NCCCOCC)cc2c(=O)n3ccccc3nc21,3.2
O=C1Nc2ccc(Br)cc2C1=Cc1nc2ccccc2c(=O)n1Cc1ccccc1,-4.1
CS(=O)(=O)N1CCC(C2CCN(Cc3ccc(Cl)cc3)C2)CC1 (stereo not drawn),5.0
CC1=NN(c2ccc(C)cc2)C(=O)/C1=C\c1cccnc1,82.0*
Cc1ccccc1OCC(=O)NC(C(=O)N/N=C/c1ccc(OCc2ccccc2C#N)cc1)C(C)C (stereo not drawn),95.5*
Cc1ccccc1NCC(=O)N/N=C/c1ccccn1,-2.3
COc1cccc(C2C3=C(N=c4s/c(=C/c5ccc(O)c(OC)c5)c(=O)n42)c2ccccc2CC3)c1 (stereo not drawn),-4.0
CCOC(=O)c1sc(NC(=O)CSc2nc3sc(C)c(C)c3c(=O)n2-c2ccccc2)nc1C,-0.1
CC(C)OC(=O)N1C(=O)c2ccccc2NC1(C(F)(F)F)C(F)(F)F,0.5
Cc1ccc(C2=C/C(=C\c3c(Cl)cccc3Cl)C(=O)O2)cc1,2.3
CCOCc1nn2c(-c3ccc(C)cc3)nnc2s1,-2.3
COC(=O)CN1C(=O)C2(C3=C(CC(C)(C)CC3=O)OC(=N)C2C#N)c2ccccc21 (stereo not drawn),6.2
CCOc1cc(/C=C2\C(=O)NN(c3ccc(Cl)cc3)C2=O)cc(I)c1O,5.6
CCC(=O)NC(=S)Nc1cc(C)c(C)cc1O,0.0
CCn1nc(C)cc1C(=O)N1CCC2(CCCN(CC(C)(C)C)C2=O)C1 (stereo not drawn),7.6
O=C1Nc2c(cc([N+](=O)[O-])cc2[N+](=O)[O-])C(=O)C1(Cl)Cl,21.2
Cc1ccc(/C=C/C(=O)Nc2ccc(C)c(Cl)c2)o1,65.7*
CC(C)(C)C(=O)Nc1ccc2c(c1)CCCN2C(=O)c1ccccc1,2.8
COC(=O)CN1C(=O)S/C(=C/c2cc(Br)c(Sc3ccc(Cl)cc3)o2)C1=O,4.4
Cc1cccc(NC(=O)CN2C(=O)N=C(Cc3cc(C)n(-c4ccc(F)c(Cl)c4)c3C)C2=O)c1,3.3
CC(=O)CCN1C2NONC2N(CCC(C)=O)C2NONC21 (stereo not drawn),-2.7
O=C1NC(=S)N(c2ccccc2)C(=O)/C1=C\c1ccc(-c2ccc(F)cc2)o1,2.5
S=c1[nH]nc(-c2ccccc2)n1/N=C/c1cc(Br)c(I)o1,-6.3
COc1cccc(CNc2ccc(N3CCOCC3)cc2)c1OC,10.7
SMILES,RBX1-CUL1 inh
Cc1cc(/C=C2/C(=N)N3N=C(C(F)(F)F)SC3=NC2=O)c(C)n1-c1ccc(F)cc1,-3.4
COc1ccc(-c2nc(-c3ccc4c(c3)n(C)c(=O)n4C)c(-c3ccccc3)[nH]2)cc1OC,-0.6
Cc1ccc(C2=CSC3=NN=C(c4ccccc4)C(c4ccccc4)N23)cc1 (stereo not drawn),2.2
C=CCN1C(=O)/C(=C\c2cccc(OC)c2OC)C(=O)NC1=S,-6.2
O=C(Nc1ccc(Oc2ccccc2)cc1)c1ccncc1,3.5
CC1=NN(c2ccc(Cl)c(Cl)c2)C(=O)/C1=C/c1ccc(C)cc1,-8.1
O=C(N/N=C/c1ccc(-c2cccc(C(=O)O)c2)o1)Nc1ccc(Cl)cc1,0.6
Cc1ncc(CN2CCCC(C(=O)Nc3cccc(-n4cccn4)c3)C2)cn1 (stereo not drawn),8.8
CCc1cc(C(=O)NCC2CCCO2)cs1 (stereo not drawn),9.1
O=S(=O)(O)c1ccc2c(S(=O)(=O)O)cccc2c1,5.3
Cc1ccc(Cl)cc1-c1ccc(/C=C2/C(=O)NC(=S)N(c3ccc(F)cc3)C2=O)o1,45.9*
